Reference: PubChem BioAssay AID1159580 (chemical genetic matrix, 2015)
Hit rate of the full screen: of about 5,500 compounds, about 2,000 (36%) were called active. About 18% were inconclusive and are not listed. Rule as the data show it: active = normalized growth mostly below about 0.91 (no sharp cut-off); inconclusive = no clear call, values can overlap the other calls; inactive = mostly above about 0.92. The list shows a part of the results.

Experiment: chemical genetic growth profiling, strain panel (AID 1159580);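 also: tested at 20 µM; growth read once vehicle control cultures reached saturation at 30 °C; 1 = growth at the plate median or of vehicle wells; lower values mean less growth of the strain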
Conditions: S. cerevisiae deletion strains, growth OD

Measured: normalized growth

CC(=O)Oc1ccccc1C(=O)O
inactive: locus YAL021C, strain ccr4, stronger effect = lower value 0.993 | locus YAL026C, strain drs2, stronger effect = lower value 1 | locus YAL030W, strain snc1, stronger effect = lower value 1 | locus YAL040C, strain CLN3, stronger effect = lower value 0.996 | locus YBL061C, strain skt5, stronger effect = lower value 0.989 | locus YBR009C, strain hhf1, stronger effect = lower value 1.03 | locus YBR023C, strain chs3, stronger effect = lower value 1 | locus YBR171W, strain sec66, stronger effect = lower value 0.985 | locus YBR231C, strain swc5, stronger effect = lower value 1.01 | locus YBR279W, strain paf1, stronger effect = lower value 0.992 | locus YCL011C, strain gbp2, stronger effect = lower value 1 | locus YCL016C, strain dcc1, stronger effect = lower value 0.983 | locus YCL061C, strain MRC1 (second series), stronger effect = lower value 1 | locus YCL069W, strain vba3, stronger effect = lower value 1 | locus YCR088W, strain abp1, stronger effect = lower value 0.989 | locus YDL005C, strain med2, stronger effect = lower value 0.985 | locus YDL040C, strain nat1, stronger effect = lower value 0.996 | locus YDR001C, strain nth1, stronger effect = lower value 0.995 | locus YDR069C, strain doa4, stronger effect = lower value 1.01 | locus YDR137W, strain rgp1, stronger effect = lower value 1 | locus YDR150W, strain NUM1, stronger effect = lower value 0.992 | locus YDR159W, strain sac3, stronger effect = lower value 0.938 | locus YDR195W, strain ref2 1 | locus YDR297W, strain sur2, stronger effect = lower value 1.01 | locus YDR334W, strain swr1, stronger effect = lower value 0.991 | locus YDR335W, strain msn5, stronger effect = lower value 1.03 | locus YDR392W, strain spt3, stronger effect = lower value 0.906 | locus YEL003W, strain gim4, stronger effect = lower value 1.01 | locus YEL037C, strain rad23, stronger effect = lower value 0.998 | locus YEL061C, strain CIN8 (second series), stronger effect = lower value 0.996 | locus YER002W, strain NOP16, stronger effect = lower value 0.988 | locus YER015W, strain faa2, stronger effect = lower value 1.01 | locus YER016W, strain bim1, stronger effect = lower value 0.977 | locus YER111C, strain swi4, stronger effect = lower value 0.985 | locus YER155C, strain BEM2 (second series), stronger effect = lower value 0.996 | locus YFR010W, strain ubp6, stronger effect = lower value 1.09 | locus YGL167C, strain pmr1, stronger effect = lower value 1 | locus YGL173C, strain kem1, stronger effect = lower value 1 | locus YGL227W, strain vid30, stronger effect = lower value 0.989 | locus YGL240W, strain doc1, stronger effect = lower value 1 | locus YGL253W, strain hxk2, stronger effect = lower value 1.03 | locus YHR013C, strain ard1, stronger effect = lower value 0.969 | locus YHR027C, strain rpn1, stronger effect = lower value 1.02 | locus YHR030C, strain SLT2, stronger effect = lower value 1.03 | locus YHR079C, strain IRE1, stronger effect = lower value 1.04 | locus YHR142W, strain chs7, stronger effect = lower value 1.01 | locus YJL092W, strain hpr5, stronger effect = lower value 1 | locus YJL095W, strain BCK1 (second series), stronger effect = lower value 0.989 | locus YJL095W, strain BCK1, stronger effect = lower value 1.05 | locus YJL115W, strain asf1, stronger effect = lower value 0.988 | locus YJL129C, strain trk1, stronger effect = lower value 0.995 | locus YJL154C, strain vps35, stronger effect = lower value 0.989 | locus YJL164C, strain tpk1, stronger effect = lower value 0.999 | locus YJL166W, strain qcr8, stronger effect = lower value 1.01 | locus YJL187C, strain SWE1, stronger effect = lower value 0.987 | locus YJR066W, strain TOR1, stronger effect = lower value 0.978 | locus YKL160W, strain elf1, stronger effect = lower value 0.971 | locus YKR026C, strain gcn3, stronger effect = lower value 0.994 | locus YKR091W, strain srl3, stronger effect = lower value 1 | locus YLL001W, strain dnm1, stronger effect = lower value 0.974 | locus YLL026W, stronger effect = lower value 0.992 | locus YLL041C, strain sdh2, stronger effect = lower value 0.983 | locus YLR027C, strain aat2, stronger effect = lower value 1.01 | locus YLR113W, strain HOG1, stronger effect = lower value 1.01 | locus YLR221C, strain rsa3, stronger effect = lower value 0.996 | locus YLR258W, strain gsy2, stronger effect = lower value 0.997 | locus YLR262C, strain YPT6 (second series), stronger effect = lower value 0.984 | locus YLR320W, strain mms22, stronger effect = lower value 0.975 | locus YLR342W, strain FKS1, stronger effect = lower value 0.997 | locus YLR357W, strain rsc2, stronger effect = lower value 0.964 | locus YLR370C, strain arc18, stronger effect = lower value 1 | locus YLR384C, strain iki3, stronger effect = lower value 0.971 | locus YML120C, strain ndi1, stronger effect = lower value 1.02 | locus YMR058W, strain fet3, stronger effect = lower value 1 | locus YMR125W, strain sto1, stronger effect = lower value 0.997 | locus YMR129W, stronger effect = lower value 0.985 | locus YMR205C, strain PFK2, stronger effect = lower value 1.02 | locus YMR231W, strain pep5, stronger effect = lower value 0.994 | locus YNL071W, strain lat1, stronger effect = lower value 0.998 | locus YNL153C, strain GIM3, stronger effect = lower value 0.994 | locus YNL175C, strain NOP13, stronger effect = lower value 0.989 | locus YNL183C, strain NPR1, stronger effect = lower value 0.997 | locus YNL197C, strain WHI3, stronger effect = lower value 0.995 | locus YNL209W, strain ssb2, stronger effect = lower value 1.02 | locus YNL224C, strain SQS1, stronger effect = lower value 0.988 | locus YNL248C, strain rpa49, stronger effect = lower value 0.956 | locus YNL322C, strain KRE1 (second series), stronger effect = lower value 0.966 | locus YNR049C, strain mso1, stronger effect = lower value 1 | locus YOR001W, strain rrp6, stronger effect = lower value 1.02 | locus YOR070C, strain gyp1, stronger effect = lower value 0.998 | locus YOR080W, strain dia2, stronger effect = lower value 1 | locus YOR083W, strain WHI5 (second series), stronger effect = lower value 1.01 | locus YOR083W, strain WHI5, stronger effect = lower value 0.929 | locus YOR106W, strain vam3, stronger effect = lower value 0.994 | locus YOR231W, strain MKK1, stronger effect = lower value 1.06 | locus YOR265W, strain rbl2, stronger effect = lower value 1.02 | locus YOR270C, strain vph1, stronger effect = lower value 1.04 | locus YOR290C, strain snf2, stronger effect = lower value 0.989 | locus YPL051W, strain arl3, stronger effect = lower value 1 | locus YPL055C, strain LGE1, stronger effect = lower value 0.969 | locus YPL078C, strain atp4, stronger effect = lower value 0.984 | locus YPL106C, strain sse1, stronger effect = lower value 0.976 | locus YPL240C, strain hsp82, stronger effect = lower value 1 | locus YPL241C, strain CIN2, stronger effect = lower value 0.999 | locus YPL256C, strain CLN2, stronger effect = lower value 1.03
